The source made the active and inactive calls.
Columns and labels:
[1] = binders of probe aFSTL3 on microarray, primary screen, stem cell growth factor project, biochemical, small-molecule microarray, fluorescence 635/667 (AID 1064); settings: higher = more signal;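 further: measures binding of the biotinylated anti-FSTL3 antibody to printed compounds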
[2] = binders from COS7 lysate, DM2A8 probe, primary screen, torsin A project, cell lysate, small-molecule microarray, fluorescence 635/667 (AID 1065); settings: higher = more signal, COS7 lysate expressing mutant human TOR1A
[3] = binders of probe aFGF2 on microarray, primary screen, stem cell growth factor project, biochemical, small-molecule microarray, fluorescence 635/667 (AID 1067); settings: higher = more signal;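 further: measures binding of biotinylated aFGF2 protein to printed compounds on slides; z-score merges feature fluorescence and signal-to-noise across triplicate slides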
[4] = binders of probe aFGF10 on microarray, primary screen, stem cell growth factor project, biochemical, small-molecule microarray, fluorescence 635/667 (AID 1071); settings: higher = more signal;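 further: score merges 667 nm spot intensity and signal to noise from triplicate slides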
[5] = molecular target: Neurogenic locus notch homolog protein 2 (Homo sapiens) (UniProt Q04721); assay: Notch2 binders on small-molecule microarrays, primary screen, biochemical, small-molecule microarray, 635 nm fluorescence, stem cell growth factors (AID 1073); settings: Notch2 binding, higher = more signal
Chain of Neurogenic locus notch homolog protein 2 (Homo sapiens) (Q04721 whole entry, looked up, canonical isoform): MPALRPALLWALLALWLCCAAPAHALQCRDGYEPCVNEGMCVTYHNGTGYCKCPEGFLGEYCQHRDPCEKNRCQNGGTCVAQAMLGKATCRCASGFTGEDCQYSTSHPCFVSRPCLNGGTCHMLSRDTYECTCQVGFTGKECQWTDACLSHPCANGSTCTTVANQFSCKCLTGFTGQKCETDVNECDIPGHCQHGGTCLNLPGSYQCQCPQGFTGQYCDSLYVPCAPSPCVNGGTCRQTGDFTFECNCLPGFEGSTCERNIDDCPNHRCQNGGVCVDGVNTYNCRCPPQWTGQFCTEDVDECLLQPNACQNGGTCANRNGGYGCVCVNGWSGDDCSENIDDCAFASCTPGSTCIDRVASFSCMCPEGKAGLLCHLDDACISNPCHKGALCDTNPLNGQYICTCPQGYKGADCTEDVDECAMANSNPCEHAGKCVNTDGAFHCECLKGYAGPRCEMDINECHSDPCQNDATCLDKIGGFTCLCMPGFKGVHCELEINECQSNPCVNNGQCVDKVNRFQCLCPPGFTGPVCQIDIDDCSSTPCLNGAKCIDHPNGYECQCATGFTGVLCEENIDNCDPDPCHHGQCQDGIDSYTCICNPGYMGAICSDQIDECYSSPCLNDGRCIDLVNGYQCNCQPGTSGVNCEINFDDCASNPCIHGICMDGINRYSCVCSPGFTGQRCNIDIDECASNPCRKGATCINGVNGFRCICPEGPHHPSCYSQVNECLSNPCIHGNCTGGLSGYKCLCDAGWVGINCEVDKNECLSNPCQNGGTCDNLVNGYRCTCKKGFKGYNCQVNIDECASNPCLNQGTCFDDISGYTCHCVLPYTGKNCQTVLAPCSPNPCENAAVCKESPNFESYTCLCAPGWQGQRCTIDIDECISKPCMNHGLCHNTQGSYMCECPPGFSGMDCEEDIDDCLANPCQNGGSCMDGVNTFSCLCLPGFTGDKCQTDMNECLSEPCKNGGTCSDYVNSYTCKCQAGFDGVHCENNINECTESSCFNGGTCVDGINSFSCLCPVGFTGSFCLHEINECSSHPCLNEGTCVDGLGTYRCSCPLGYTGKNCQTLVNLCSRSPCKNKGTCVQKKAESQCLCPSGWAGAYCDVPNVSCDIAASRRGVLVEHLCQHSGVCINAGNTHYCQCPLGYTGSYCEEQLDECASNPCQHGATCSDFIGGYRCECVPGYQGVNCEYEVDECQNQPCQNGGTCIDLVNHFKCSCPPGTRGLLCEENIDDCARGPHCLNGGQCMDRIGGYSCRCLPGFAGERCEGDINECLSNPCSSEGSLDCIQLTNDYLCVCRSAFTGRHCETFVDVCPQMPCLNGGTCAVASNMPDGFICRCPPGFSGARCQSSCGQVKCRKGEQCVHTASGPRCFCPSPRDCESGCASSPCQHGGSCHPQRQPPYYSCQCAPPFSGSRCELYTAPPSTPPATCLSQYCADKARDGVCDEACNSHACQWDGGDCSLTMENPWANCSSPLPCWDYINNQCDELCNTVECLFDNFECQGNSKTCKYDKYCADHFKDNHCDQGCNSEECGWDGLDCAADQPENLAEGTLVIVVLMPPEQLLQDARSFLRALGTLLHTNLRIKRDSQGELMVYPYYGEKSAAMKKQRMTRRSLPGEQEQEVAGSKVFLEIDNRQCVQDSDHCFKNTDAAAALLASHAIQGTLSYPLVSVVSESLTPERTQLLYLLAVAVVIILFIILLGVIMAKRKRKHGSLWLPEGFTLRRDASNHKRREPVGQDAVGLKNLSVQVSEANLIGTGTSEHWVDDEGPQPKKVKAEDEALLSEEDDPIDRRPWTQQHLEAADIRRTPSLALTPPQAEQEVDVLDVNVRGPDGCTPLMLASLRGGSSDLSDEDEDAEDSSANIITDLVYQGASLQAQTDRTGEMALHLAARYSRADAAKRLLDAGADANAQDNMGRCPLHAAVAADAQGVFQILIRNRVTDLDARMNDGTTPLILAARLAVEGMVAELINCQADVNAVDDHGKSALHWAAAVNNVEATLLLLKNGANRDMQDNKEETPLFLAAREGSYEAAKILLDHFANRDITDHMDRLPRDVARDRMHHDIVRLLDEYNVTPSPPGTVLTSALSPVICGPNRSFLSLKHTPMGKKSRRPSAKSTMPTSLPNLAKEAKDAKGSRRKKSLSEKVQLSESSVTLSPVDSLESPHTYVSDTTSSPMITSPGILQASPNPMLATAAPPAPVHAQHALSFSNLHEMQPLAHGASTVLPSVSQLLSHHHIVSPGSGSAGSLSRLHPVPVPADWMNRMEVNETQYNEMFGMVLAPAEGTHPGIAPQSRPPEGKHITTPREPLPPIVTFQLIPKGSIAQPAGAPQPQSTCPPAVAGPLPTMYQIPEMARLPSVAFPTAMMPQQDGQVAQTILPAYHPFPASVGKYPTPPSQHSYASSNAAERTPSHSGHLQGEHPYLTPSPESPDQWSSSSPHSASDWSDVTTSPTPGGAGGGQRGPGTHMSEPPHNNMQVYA

[6] = molecular target: Pro-neuregulin-1, membrane-bound isoform (Homo sapiens) (UniProt Q02297); assay: NRG1 binders on small-molecule microarrays, primary screen, psychiatric disease protein project, biochemical, small-molecule microarray, fluorescence 635/667 (AID 1075); settings: NRG1 binding, 635 nm fluorescence, higher = more signal;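 further: score combines 667 nm spot fluorescence with signal to noise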
[7] = test system: Neuregulin-1 EGF-like domain; assay: binders of neuregulin-1 EGF-like domain, primary screen, biochemical, small-molecule microarray, 635 nm fluorescence (AID 1081); settings: small-molecule microarray binding, higher = more signal;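 further: binding of the protein to compounds printed on small-molecule microarray slides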
[8] = FRG1 promoter luciferase signal modulators, primary screen, FRG1 inhibition for FSHD, cell-based, C2C12 myotubes, firefly/Renilla luciferase, luminescence (AID 1084); settings: higher = more signal, called active from +8 up or from −8 down
[9] = binders of probe aFST on microarray, primary screen, stem cell growth factor project, biochemical, small-molecule microarray, fluorescence 635/667 (AID 1086); settings: higher = more signal;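 further: score merges 667 nm fluorescence with signal-to-noise of each printed compound spot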
[10] = binders of probe aHhip on microarray, primary screen, stem cell growth factor project, biochemical, small-molecule microarray, fluorescence 635/667 (AID 1087); settings: higher = more signal;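 further: score merges spot fluorescence at 667nm with spot signal to noise ratio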
[11] = test system: PRMT1 (protein arginine N-methyltransferase 1); assay: PRMT1 binders on small-molecule microarrays, primary screen, biochemical, small-molecule microarray, 635 nm fluorescence (AID 1088); settings: small-molecule microarray binding, higher = more signal;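 further: binding of Prmt1 protein to compounds spotted on small-molecule microarray slides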
[12] = yeast growth modulation, basal conditions, primary screen, YJM789 clinical isolate, OD600, 24 h (AID 1089);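 further: growth of clinical yeast isolate S. cerevisiae YJM 789 seeded 1000 cells per well; test concentration not given here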; settings: S. cerevisiae YJM789 growth, higher = more signal, called active from +8 up or from −8 down
[13] = fission yeast growth modulation, primary screen, strain 972, OD600, 24 h, no modulator (AID 1090);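 further: basal condition with compound alone and no growth modifier present; test concentration not given here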; settings: S. pombe 972 growth, higher = more signal, called active from +8 up or from −8 down
[14] = S. cerevisiae growth modulation with rapamycin, primary screen, strain BY4716, OD600, 96 h (AID 1091); settings: higher = more signal, called active from +8 up or from −8 down; further: test concentration not given here
[15] = molecular target: Torsin-1A-interacting protein 2 (Homo sapiens) (UniProt Q8NFQ8); assay: LULL1 binders on small-molecule microarray, primary screen, cell lysate, human LULL1 lysate, 635/667 nm fluorescence (AID 1092); settings: hLULL1 lysate binding, 635 nm fluorescence, higher = more signal;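 further: probe is lysate of COS7 cells overexpressing human LULL1; score merges per-feature 667 nm fluorescence with signal-to-noise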
[16] = E. coli growth modulation, two-sided OD650, primary screen, E. coli filamentation project, strain DRC41, 24 h (AID 1093); settings: OD650, 24 h, higher = more signal, called active from +8 up or from −8 down;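 further: MC1000 strain lacking acrAB efflux and sulA so SOS filamentation is blocked; test concentration not given here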
[17] = small-molecule microarray binders of probe aLefty2, primary screen, biochemical, biotinylated probe, 635/667 nm fluorescence (AID 1094); settings: higher = more signal;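 further: score merges spot fluorescence near 667 nm with spot signal-to-noise ratio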
[18] = test system: Noggin (protein binding on small-molecule microarray); assay: Noggin binders on small-molecule microarray, primary screen, biochemical, 635/667 nm fluorescence (AID 1095); settings: 635 nm fluorescence, higher = more signal;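 further: score merges 667 nm feature fluorescence with signal to noise over triplicate slides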
[19] = molecular target: Neurogenic locus notch homolog protein 3 (Homo sapiens) (UniProt Q9UM47); assay: NOTCH3 binders on small-molecule microarray, primary screen, biochemical, 635/667 nm fluorescence (AID 1096); settings: NOTCH3 binding, 635 nm fluorescence, higher = more signal
Chain of Neurogenic locus notch homolog protein 3 (Homo sapiens) (Q9UM47 whole entry, looked up): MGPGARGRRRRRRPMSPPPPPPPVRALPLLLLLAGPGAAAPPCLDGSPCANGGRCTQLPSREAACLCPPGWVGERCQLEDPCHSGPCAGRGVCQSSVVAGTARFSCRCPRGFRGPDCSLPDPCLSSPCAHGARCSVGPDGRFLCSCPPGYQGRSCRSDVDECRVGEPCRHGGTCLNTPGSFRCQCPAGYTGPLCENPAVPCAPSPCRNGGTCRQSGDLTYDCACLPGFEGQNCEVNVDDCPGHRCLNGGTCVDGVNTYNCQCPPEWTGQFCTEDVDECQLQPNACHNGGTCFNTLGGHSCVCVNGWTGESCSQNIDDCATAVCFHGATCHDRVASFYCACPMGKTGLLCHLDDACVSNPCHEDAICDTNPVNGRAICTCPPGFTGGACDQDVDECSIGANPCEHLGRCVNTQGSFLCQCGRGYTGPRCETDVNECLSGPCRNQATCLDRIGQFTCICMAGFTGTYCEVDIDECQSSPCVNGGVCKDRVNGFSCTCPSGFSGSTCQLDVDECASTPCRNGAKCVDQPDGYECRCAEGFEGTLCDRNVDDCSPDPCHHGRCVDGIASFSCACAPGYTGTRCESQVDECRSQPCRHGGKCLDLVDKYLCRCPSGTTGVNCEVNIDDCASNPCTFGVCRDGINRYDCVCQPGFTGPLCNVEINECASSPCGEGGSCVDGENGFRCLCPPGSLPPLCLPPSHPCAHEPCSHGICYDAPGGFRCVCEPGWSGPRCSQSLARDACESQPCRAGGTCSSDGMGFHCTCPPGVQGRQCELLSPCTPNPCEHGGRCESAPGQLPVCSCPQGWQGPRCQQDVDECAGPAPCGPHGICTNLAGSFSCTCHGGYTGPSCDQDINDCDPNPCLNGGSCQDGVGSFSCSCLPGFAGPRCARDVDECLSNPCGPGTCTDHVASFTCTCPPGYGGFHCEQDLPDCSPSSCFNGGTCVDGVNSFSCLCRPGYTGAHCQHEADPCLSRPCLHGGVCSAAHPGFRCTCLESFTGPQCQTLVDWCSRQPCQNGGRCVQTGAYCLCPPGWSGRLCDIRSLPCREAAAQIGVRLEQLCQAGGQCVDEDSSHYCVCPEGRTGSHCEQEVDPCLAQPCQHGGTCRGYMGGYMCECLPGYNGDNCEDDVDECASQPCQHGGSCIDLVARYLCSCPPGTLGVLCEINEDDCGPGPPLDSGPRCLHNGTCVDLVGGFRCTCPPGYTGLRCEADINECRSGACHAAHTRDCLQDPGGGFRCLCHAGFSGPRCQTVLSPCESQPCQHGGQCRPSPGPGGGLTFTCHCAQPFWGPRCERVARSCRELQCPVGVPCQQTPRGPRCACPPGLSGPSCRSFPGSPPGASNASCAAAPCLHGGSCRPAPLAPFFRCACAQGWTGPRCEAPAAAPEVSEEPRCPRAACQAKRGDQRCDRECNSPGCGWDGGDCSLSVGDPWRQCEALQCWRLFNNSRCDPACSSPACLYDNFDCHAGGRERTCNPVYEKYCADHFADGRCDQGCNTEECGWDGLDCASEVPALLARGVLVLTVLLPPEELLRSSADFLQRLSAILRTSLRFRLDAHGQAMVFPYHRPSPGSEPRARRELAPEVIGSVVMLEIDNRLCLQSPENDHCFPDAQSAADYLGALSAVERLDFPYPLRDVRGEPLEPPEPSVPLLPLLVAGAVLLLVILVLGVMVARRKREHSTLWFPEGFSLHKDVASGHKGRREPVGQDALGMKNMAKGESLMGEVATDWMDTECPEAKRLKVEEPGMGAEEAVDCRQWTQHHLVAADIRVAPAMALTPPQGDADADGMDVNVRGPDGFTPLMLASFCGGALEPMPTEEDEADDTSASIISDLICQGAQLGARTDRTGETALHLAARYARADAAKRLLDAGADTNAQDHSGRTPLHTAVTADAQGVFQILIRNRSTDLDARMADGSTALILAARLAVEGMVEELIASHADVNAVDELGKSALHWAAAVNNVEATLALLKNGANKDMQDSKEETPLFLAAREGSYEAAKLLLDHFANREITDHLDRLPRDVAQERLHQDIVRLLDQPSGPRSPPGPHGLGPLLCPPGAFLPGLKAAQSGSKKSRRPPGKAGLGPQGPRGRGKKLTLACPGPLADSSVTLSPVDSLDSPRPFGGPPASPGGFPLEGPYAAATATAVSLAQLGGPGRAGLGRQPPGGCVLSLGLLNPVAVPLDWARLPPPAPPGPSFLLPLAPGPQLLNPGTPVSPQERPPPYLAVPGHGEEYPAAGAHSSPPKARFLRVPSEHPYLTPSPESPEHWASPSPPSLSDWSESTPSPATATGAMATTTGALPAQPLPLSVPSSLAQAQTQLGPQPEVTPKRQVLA

[20] = small-molecule microarray binders of probe aEGFR, primary screen, biochemical, biotinylated probe, 635/667 nm fluorescence (AID 1097); settings: higher = more signal;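 further: probe is a biotinylated anti-EGFR antibody binding compounds printed on slides; score combines fluorescence near 667 nm and signal to noise of each spot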

| SMILES | composite z-score [1] | composite z-score [2] | composite z-score [3] | composite z-score [4] | composite z-score [5] | composite z-score [6] | composite z-score [7] | z-score [8] | composite z-score [9] | composite z-score [10] | composite z-score [11] | z-score [12] | z-score [13] | z-score [14] | composite z-score [15] | z-score [16] | composite z-score [17] | composite z-score [18] | composite z-score [19] | composite z-score [20] |
| --- | --- | --- | --- | --- | --- | --- | --- | --- | --- | --- | --- | --- | --- | --- | --- | --- | --- | --- | --- | --- |
| CCOC(=O)C[C@H]1[C@H](OC(=O)c2cc3ccccc3oc2=O)[C@@H](NC(=O)Cc2ccc(OC)cc2)c2cc(OCCCO)ccc2N1C(=O)c1ccc2ccccc2n1 | -0.19 | 0.648 | -0.127 | 0.403 | 0.848 | 0.35 | 0.996 | -1.07 (inactive) | 0.0814 | -0.123 | 0.268 | -0.724 (inactive) | -0.138 (inactive) | -0.0607 (inactive) | 0.773 | 1.31 (inactive) | -0.11 | 0.68 | 1.15 | -0.0241 |
| C=CCN1C(=O)[C@@]2(O[C@@H](CCn3cc([C@H](O)c4ccccc4)nn3)[C@H]([Si](C)(C)c3ccc(OC)cc3)[C@H]2C)c2cc(N3CCC3=O)ccc21 | 0.211 | 0.175 | -0.0894 | 0.383 | -0.496 | 0.997 | 1.25 | -1.88 (inactive) | -0.259 | -0.13 | 0.467 | 1.38 (inactive) | 0.95 (inactive) | 2.37 (inactive) | 1.03 | 0.456 (inactive) | -0.11 | 0.711 | -0.681 | -0.183 |
| C[N+](C)(C)CCCCCCNC(=O)[C@H]1C[C@H]2C(=O)NCC(=O)N2[C@H]1c1ccc(O)cc1 | -0.411 | 0.71 | -0.0973 | 0.776 | 0.0422 | 1.52 | 1.17 | 4.03 (inactive) | 0.358 | -0.744 | 1.46 | -0.374 (inactive) | 0.332 (inactive) | -0.489 (inactive) | 2.88 | 0.376 (inactive) | -0.413 | 1.6 | 1.05 | -0.12 |
| CO[C@H]1O[C@H](CO)[C@@H](OC(=O)Nc2ccc3c(c2)OCO3)[C@H](OC(=O)c2cc3ccccc3[nH]2)[C@H]1OC(=O)c1cc2ccccc2[nH]1 | -0.0446 | -0.152 | -0.0047 | 0.236 | -0.904 | 0.386 | 0.514 | 1.13 (inactive) | -0.598 | 0.0623 | 0.391 | -2.1 (inactive) | -0.908 (inactive) | 0.489 (inactive) | -0.33 | 0.382 (inactive) | 0.0204 | 0.111 | 0.123 | -0.0828 |
| COCCCNC(=O)[C@@]1(Cc2ccccc2N=[N+]=[N-])COC(c2ccc(OCCCO)cc2)=N1 | 0.846 | 0.0792 | 0.146 | 0.805 | 1 | 1.54 | 1.27 | 0.554 (inactive) | 0.734 | -0.274 | 1.43 | -0.0885 (inactive) | -1.52 (inactive) | 0.0734 (inactive) | 3.13 | 1.39 (inactive) | 0.219 | 0.0137 | 0.0417 | 0.507 |
| COC(=O)[C@@]1(Cc2ccc(OC)cc2)[C@H]2c3cc(C(=O)N4CCCC4)n(Cc4c(-c5ccccc5)noc4C)c3C[C@H]2CN1C(=O)c1ccccc1 | 0.194 | 0.245 | 0.336 | 0.812 | 1.71 | 1.31 | 1.25 | 0.44 (inactive) | 1.73 | 1.79 | 0.525 | 0.729 (inactive) | 1.32 (inactive) | 1.77 (inactive) | 3.31 | 0.19 (inactive) | 0.422 | 0.658 | 1.04 | 0.374 |
| C=CC[C@]1(C(=O)NCCN2CCOCC2)N=C(c2ccc(OCCCO)cc2)O[C@H]1c1ccccc1CN=[N+]=[N-] | 0.442 | 1.46 | -0.0078 | 0.333 | 0.837 | 0.849 | 1.23 | 1.81 (inactive) | 0.171 | 0.0338 | 1.4 | -0.0011 (inactive) | -1.77 (inactive) | -0.744 (inactive) | 1.64 | 1.23 (inactive) | 0.298 | 0.641 | -1.35 | 0.159 |
| C=CCC(OC(C)=O)[C@@H]1[C@@H](N(Cc2cccc3ccccc23)C(=O)Cc2ccc(OC)cc2)c2cc(OCCCO)ccc2N1C(=O)c1ccc2ccccc2n1 (stereo not given in full) | -0.192 | 0.0233 | 0.0437 | 0.11 | -0.263 | 0.836 | 0.154 | -1.76 (inactive) | 0.153 | -0.152 | 0.892 | -0.482 (inactive) | 0.787 (inactive) | -1.24 (inactive) | 1.2 | -0.558 (inactive) | -0.109 | 0.201 | 0.222 | -0.144 |
| CN(C)CCCCNC(=O)[C@@H]1C[C@@H]2C(=O)N[C@@H](Cc3ccccc3)C(=O)N2[C@@H]1c1cccc(OCCO)c1 | -0.185 | 0.971 | 0.0281 | 0.645 | -0.729 | 0.382 | 0.905 | 3.35 (inactive) | 0.218 | 0.0524 | 1.55 | -5.59 (inactive) | -1.63 (inactive) | -1.09 (inactive) | 1.5 | 2.67 (inactive) | -0.125 | 1.45 | 1.06 | -0.131 |
| [N-]=[N+]=Nc1ccccc1C[C@]1(C(=O)N2CCOCC2)N=C(c2ccc(OCCCO)cc2)O[C@H]1c1ccccc1 | 0.747 | 1.49 | 0.17 | 0.983 | 1.48 | 1.13 | 1.23 | -1.62 (inactive) | 1.29 | 0.348 | 1.55 | 0.491 (inactive) | -8.46 (active) | 1.42 (inactive) | 2.69 | 1.94 (inactive) | 0.178 | 0.593 | 0.871 | 0.134 |

Reference: PubChem BioAssay
